Test [1] is described as follows: qHTS assay to identify small molecule agonists of the androgen receptor (AR) signaling pathway in the presence of an antagonist - cell viability counter screen (AID 1259379). Also: nearly all actives have a fitted effect of over 25% in size. Also: potency is read from the fitted curve at half-maximal effect. In outline:
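Cells: MDA-kb2 (MMTV-luc, AR and GR elements), 3,000/well, 5 hr settle. Added: nilutamide 3.0uM final, then compounds (15 conc.). Incubation: 16 hr, 37C, no CO2. Read-out: CellTiter-Fluor, 1 hr, fluorescence.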

A short description of test [2]: qHTS assay to identify small molecule agonists of the estrogen receptor beta (ER-beta) signaling pathway - cell viability counter screen (AID 1259380). Also: nearly all actives have a fitted effect of over 30% in size. Also: potency is read from the fitted curve at half-maximal effect. Put shortly:
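HEK293T ER-beta-UAS-bla; 2% CS-FBS; 6 hr pre-plate, 16 hr cpd at 37C/5% CO2; LiveBLAzer read first, then CellTiter-Glo 30 min RT, luminescence.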
A general note: In qHTS, concentration-response curves come from the screen itself.

Test [3] in a line: qHTS assay to identify small molecule agonists of the estrogen receptor alpha (ER-alpha) signaling pathway in the presence of an antagonist - cell viability counter screen (AID 1259386).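 Also: series mostly up to about 92 µM; cells exposed to compounds for 22 h at 37 °C before the viability read; nearly all actives have a fitted effect of over 30% in size.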 In outline: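 VM7Luc4E2, stripped-serum pre-culture 5 d; 24hr plating; +ICI-182,780 10.0nM final; cpds 15 conc, 22hr, 37C/5% CO2; CellTiter-Fluor added at 21hr, fluorescence 1hr later.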
Test [4] deals with Progesterone receptor (Homo sapiens) (UniProt P06401). Description: qHTS assay to identify small molecule agonists of the progesterone receptor (PR) signaling pathway (AID 1346784; calls by dose curve; also: nearly all actives have a fitted effect of over 30% in size; also: potency is read from the fitted curve at half-maximal effect). Put shortly: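 Reporter assay, GripTite PR-UAS-bla HEK 293T cells: 16 hr exposure to DMSO-dissolved compounds at 37C, 5% CO2, in steroid-depleted (2% charcoal-stripped FBS) medium; beta-lactamase measured by FRET fluorescence.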
Progesterone receptor (Homo sapiens), sequence (P06401 whole entry, looked up): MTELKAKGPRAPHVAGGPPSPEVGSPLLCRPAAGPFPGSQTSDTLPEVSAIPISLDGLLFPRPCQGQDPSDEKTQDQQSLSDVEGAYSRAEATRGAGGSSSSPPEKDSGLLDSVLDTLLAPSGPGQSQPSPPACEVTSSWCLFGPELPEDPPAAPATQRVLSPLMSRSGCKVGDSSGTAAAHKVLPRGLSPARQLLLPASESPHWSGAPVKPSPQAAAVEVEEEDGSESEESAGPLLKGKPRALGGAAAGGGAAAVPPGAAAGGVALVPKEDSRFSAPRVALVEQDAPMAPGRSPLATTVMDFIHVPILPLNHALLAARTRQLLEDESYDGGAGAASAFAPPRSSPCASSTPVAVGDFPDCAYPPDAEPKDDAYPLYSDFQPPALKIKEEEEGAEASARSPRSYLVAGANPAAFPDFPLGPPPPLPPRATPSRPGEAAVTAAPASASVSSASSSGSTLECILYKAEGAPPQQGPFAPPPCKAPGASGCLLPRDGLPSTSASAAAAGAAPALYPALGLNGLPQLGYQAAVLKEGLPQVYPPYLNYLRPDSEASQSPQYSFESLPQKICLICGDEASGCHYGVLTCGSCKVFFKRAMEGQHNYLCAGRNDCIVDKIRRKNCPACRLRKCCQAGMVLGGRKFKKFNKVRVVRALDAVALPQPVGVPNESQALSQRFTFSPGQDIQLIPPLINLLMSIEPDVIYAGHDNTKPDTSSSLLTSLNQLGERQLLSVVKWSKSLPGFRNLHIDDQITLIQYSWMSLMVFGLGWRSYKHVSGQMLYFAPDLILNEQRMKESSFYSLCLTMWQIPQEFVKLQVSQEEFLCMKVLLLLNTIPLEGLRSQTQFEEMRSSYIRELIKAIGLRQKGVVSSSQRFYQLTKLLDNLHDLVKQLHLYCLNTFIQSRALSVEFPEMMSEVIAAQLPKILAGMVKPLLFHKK

Test [5] has the same target. Description: qHTS assay to identify small molecule antagonists of the progesterone receptor (PR) signaling pathway (AID 1346795; active = well fitted inhibition curve with a large enough effect in the signal ratio in the repeat runs, not every such curve was filed as active; the % refers to the signal ratio; also: potency is read from the fitted curve at half-maximal effect). In outline:
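Stimulus R5020 at 1 nM final; cells HEK293T PR-UAS-bla; medium with 2% charcoal-stripped FBS; compound exposure 16 hr at 37C, 5% CO2; detection by FRET beta-lactamase substrate, 2 hr, room temperature.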

A short description of test [6]: qHTS assay to identify small molecule antagonists of the progesterone receptor (PR) signaling pathway - cell viability counter screen (AID 1346798). Also: series mostly up to about 92 µM; nearly all actives have a fitted effect of over 50% in size. Put shortly: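 In the same plates used for the beta-lactamase readout, cell viability of compound- and R5020-treated PR-UAS-bla HEK293T cells (16 hr, 37C) was assessed by CellTiter-Glo luminescence.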
Test [7] in a line: qHTS assay to identify small molecule agonists of the progesterone receptor (PR) signaling pathway - cell viability counter screen (AID 1346799; calls by dose curve; also: nearly all actives have a fitted effect of over 45% in size; also: potency is read from the fitted curve at half-maximal effect). Put shortly: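 Multiplexed viability read: CellTiter-Glo luminescence, 30 min RT, following LiveBLAzer FRET measurement on PR-UAS-bla HEK293T cells exposed to compounds 16 hr.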
Test [8] is described as follows: qHTS assay to identify small molecule antagonists of the TGF-beta/Smad signaling pathway - cell viability counter screen (AID 1346824). Also: nearly all actives have a fitted effect of over 50% in size. Put shortly: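 Cytotoxicity counter-screen run in the same wells as the beta-lactamase Smad reporter read: CellTiter-Glo luminescence after 30 min at room temperature. HEK 293T SBE-bla cells had 5 hr compound exposure at 37 C with TGF-beta1 (0.25 ng/mL stock).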

Test [9] is described as follows: qHTS assay to identify small molecule agonists of the TGF-beta/Smad signaling pathway - cell viability counter screen (AID 1346829). Also: top concentration of the series differs between compounds; nearly all actives have a fitted effect of over 45% in size. Put shortly:
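Compound-treated SBE-bla HEK 293T cells (5 hr, 37 C) were assessed for viability with CellTiter-Glo in parallel with the reporter read.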

Test [10] is described as follows: qHTS assay to identify small molecule agonists of the TGF-beta/Smad signaling pathway (AID 1346859; active = well fitted activation curve with a large enough effect in the signal ratio in the repeat runs, not every such curve was filed as active; the % refers to the signal ratio; also: series mostly up to about 77 µM). In outline: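 Screening used HEK 293T SBE-bla cells at 4,000/well. Test agents: 5 hr, 37 C. Detection: FRET substrate, 2 hr RT, then excitation 405 nm with emissions at 460 and 530 nm.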
Test [11] addresses Thyrotropin-releasing hormone receptor (Homo sapiens) (UniProt P34981). As to the kind of experiment: qHTS assay to identify small molecule antagonists of the thyrotropin-releasing hormone receptor (TRHR) signaling pathway (AID 1346877; active = well fitted inhibition curve with a large enough effect in the repeat runs, not every such curve was filed as active; also: series mostly up to about 51 µM). Put shortly:
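Intracellular calcium fluorescence, read kinetically every second over 3 min, reports TRH-evoked signalling in HEK293 cells carrying TRHR. Test compounds were added 5 min ahead of a 1 nM TRH challenge.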

For test [12] the target is unchanged. As to the kind of experiment: qHTS assay to identify small molecule agonists of the thyrotropin-releasing hormone receptor (TRHR) signaling pathway (AID 1346891; calls by dose curve; also: series mostly up to about 58 µM). In outline:
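Readout was intracellular calcium fluorescence in TRHR-Hek293 cells. Cells were incubated 18 h, dye-loaded 2 h at 37 °C, and treated with compound in agonist mode.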

A short description of test [13]: Human pregnane X receptor (PXR) small molecule agonists, qHTS cell viability counter screen (AID 1346977). Also: nearly all actives have a fitted effect of over 50% in size. Also: potency is read from the fitted curve at half-maximal effect. Put shortly: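 In each well, the PXR reporter HepG2 line was checked for viability: CellTiter-Fluor reagent added 23hr post-dosing, fluorescence read after 1hr incubation at 37C.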
A short description of test [14]: Caspase-3/7 induction in HepG2 cells by small molecules, qHTS assay (AID 1346978). Also: nearly all actives have a fitted effect of over 15% in size. Put shortly: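 Caspase-3/7 induction was measured by Caspase-Glo 3/7 luminescence (30 min, room temperature) after a 17 hr compound exposure of wild-type HepG2 cells seeded at 2,000 per well and pre-incubated 5 hr.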
A short description of test [15]: Caspase-3/7 induction in CHO-K1 cells by small molecules, qHTS cell viability counter screen (AID 1346979). Also: nearly all actives have a fitted effect of over 35% in size. Also: potency is read from the fitted curve at half-maximal effect. Put shortly: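 Following a 5hr settling period, CHO-K1 cells at 1,500 per well received DMSO-dissolved compounds. Cell viability was quantified 16hr later by CellTiter-Fluor fluorescence, measured after 1hr with reagent at 37C.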
Test [16] in a line: qHTS assay to identify small molecule agonists or antagonists of the thyroid stimulating hormone receptor (TSHR) signaling pathway - wild type cell line counter screen (AID 1259384; calls by dose curve). Put shortly:
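Counter screen in untransfected Hek293: compounds (15-point titration, triplicate) plus phosphodiesterase inhibitor Ro20-1724 added after 18 h plating; 30 min RT. Intracellular cAMP via competitive d2/cryptate immunoassay, 1 h incubation.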

Test [17] addresses Thyrotropin receptor (Homo sapiens) (UniProt P16473). As to the kind of experiment: qHTS assay to identify small molecule antagonists of the thyroid stimulating hormone receptor (TSHR) signaling pathway (AID 1259385; calls by dose curve; also: nearly all actives have a fitted effect of over 20% in size). Put shortly:
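Antagonist mode: compound-treated TSHR-expressing HEK293 cells were stimulated with 1.5 ng/mL TSH (final) in presence of Ro20-1724 for 30 min at RT. HTRF cAMP detection after 1 h; each compound tested at 15 concentrations, triplicate.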

Test [18] is described as follows: qHTS assay to identify small molecule antagonists of the estrogen receptor beta (ER-beta) signaling pathway - cell viability counter screen (AID 1259382). Also: nearly all actives have a fitted effect of over 55% in size. Also: potency is read from the fitted curve at half-maximal effect. Put shortly: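 Cells: ER-beta-UAS-bla HEK293T, 2,000/well, 2% CS-FBS, 6 hr settle. Cpd + E2 (1nM final), 16 hr, 37C/5% CO2. Bla FRET substrate 2 hr RT, then CellTiter-Glo 30 min RT, luminescence.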
Test [19] has as its target Estrogen receptor (Homo sapiens) (UniProt P03372). As to the kind of experiment: qHTS assay to identify small molecule agonists of the estrogen receptor alpha (ER-alpha) signaling pathway in the presence of an antagonist (AID 1259383; calls by dose curve; also: top concentration of the series differs between compounds; nearly all actives have a fitted effect of over 15% in size). Put shortly:
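VM7Luc4E2, endog. ER-alpha + 4×ERE-luc; charcoal-stripped FBS, phenol red-free, 5 d; 24hr plating; +10.0nM ICI-182,780 (final); cpds 15 conc, 22hr, 37C/5% CO2; ONE-Glo luminescence.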

Each structure is given as a SMILES string. Values joined by “and” are separate entries in the source; they are usually repeats but may differ in a detail not shown here. Identical values can stand only once. Results filed as inconclusive are left out. Some compounds were tested as several samples or in several runs, with calls that do not always agree. Active and inactive are the calls of the source. Unless noted, calls follow the shape of the dose curve; as a rule, active = well fitted curve in the direction sought with a large enough effect in the repeat runs; inconclusive = weak or mixed curves; inactive = no such curve, though single readings can be large; an effect the other way counts as inactive or inconclusive.

Thyrotropin-releasing hormone receptor (Homo sapiens), sequence (P34981 whole entry, looked up): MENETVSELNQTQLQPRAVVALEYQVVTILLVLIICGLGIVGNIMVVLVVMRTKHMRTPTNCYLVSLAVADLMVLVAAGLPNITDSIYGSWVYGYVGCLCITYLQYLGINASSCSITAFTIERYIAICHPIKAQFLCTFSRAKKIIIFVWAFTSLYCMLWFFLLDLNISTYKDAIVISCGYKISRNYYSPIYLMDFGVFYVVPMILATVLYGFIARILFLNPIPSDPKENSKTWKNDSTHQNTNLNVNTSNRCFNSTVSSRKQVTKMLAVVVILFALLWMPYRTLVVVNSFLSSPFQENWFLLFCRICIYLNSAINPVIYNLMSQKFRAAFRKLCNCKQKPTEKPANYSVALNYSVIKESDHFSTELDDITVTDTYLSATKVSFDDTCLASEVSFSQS
Estrogen receptor (Homo sapiens), sequence (P03372 whole entry, looked up): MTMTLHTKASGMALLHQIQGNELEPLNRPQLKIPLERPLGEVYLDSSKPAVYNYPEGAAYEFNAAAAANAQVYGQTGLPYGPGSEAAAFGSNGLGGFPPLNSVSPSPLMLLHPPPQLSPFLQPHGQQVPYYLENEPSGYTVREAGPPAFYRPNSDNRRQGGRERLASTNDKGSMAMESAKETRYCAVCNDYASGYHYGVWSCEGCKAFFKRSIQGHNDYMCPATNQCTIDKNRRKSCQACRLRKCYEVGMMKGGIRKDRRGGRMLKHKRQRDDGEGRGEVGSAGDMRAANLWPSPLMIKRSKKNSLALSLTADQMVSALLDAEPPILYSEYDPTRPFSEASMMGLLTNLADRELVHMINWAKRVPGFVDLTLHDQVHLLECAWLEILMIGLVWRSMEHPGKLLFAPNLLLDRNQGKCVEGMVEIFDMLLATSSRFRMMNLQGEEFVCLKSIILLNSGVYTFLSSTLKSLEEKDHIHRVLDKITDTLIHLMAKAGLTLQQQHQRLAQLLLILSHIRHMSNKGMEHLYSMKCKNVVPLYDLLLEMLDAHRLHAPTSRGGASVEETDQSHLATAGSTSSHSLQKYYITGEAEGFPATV
Thyrotropin receptor (Homo sapiens), sequence (P16473 whole entry, looked up): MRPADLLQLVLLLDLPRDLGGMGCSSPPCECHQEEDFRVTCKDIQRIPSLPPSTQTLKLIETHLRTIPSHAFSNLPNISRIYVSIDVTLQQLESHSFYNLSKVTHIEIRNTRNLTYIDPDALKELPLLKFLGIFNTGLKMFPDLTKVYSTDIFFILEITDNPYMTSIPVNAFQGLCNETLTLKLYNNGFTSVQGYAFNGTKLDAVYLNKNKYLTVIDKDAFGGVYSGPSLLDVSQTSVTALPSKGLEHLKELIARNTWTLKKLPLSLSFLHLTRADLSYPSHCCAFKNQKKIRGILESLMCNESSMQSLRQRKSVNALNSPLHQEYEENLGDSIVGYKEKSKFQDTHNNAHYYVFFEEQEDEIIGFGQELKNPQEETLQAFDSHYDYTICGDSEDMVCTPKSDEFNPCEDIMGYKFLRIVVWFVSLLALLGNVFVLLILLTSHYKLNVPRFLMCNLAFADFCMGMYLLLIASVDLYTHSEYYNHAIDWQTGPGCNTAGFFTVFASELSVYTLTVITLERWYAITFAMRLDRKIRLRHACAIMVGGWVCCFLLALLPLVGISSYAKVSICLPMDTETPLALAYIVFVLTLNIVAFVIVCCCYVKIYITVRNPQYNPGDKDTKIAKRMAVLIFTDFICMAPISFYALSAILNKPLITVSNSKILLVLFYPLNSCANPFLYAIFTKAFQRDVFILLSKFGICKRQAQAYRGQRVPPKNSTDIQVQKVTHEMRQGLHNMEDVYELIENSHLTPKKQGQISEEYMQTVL

Turning to `COc1ccccc1N`, the Potency entry in [1], in test [2], in [3], in test [4], in [5] and in test [6] was “inactive” throughout. Also, the Potency entry in test [7], in [8], in test [9], in [10], in [11] and in test [12] was “inactive” in each case. For the same molecule, the Potency result in [13], in [14] and in test [15] was “inactive” each time.
As for `CC[n+]1ccccc1`, the Potency entry is “inactive and 24.1 µM (active)” in [1]; “inactive and 60.6 µM (active)” in test [2]; “inactive and 48.2 µM (active)” in [7]; “inactive and 6.06 µM (active)” in [13]; “inactive and 763 nM (active)” in [15]. Besides, the Potency result in [16], in test [17], in [4], in test [5], in [8] and in [9] was “inactive” in each case. Moreover, the Potency result in test [10] and in test [14] was “inactive” in each case.
In the case of `CNC`, the Potency entry in [1], in [2], in [4], in test [5], in test [6] and in [7] was “inactive” each time. Besides, the Potency entry in test [8], in test [9], in [10], in test [11], in test [12] and in test [13] was “inactive” throughout. Moreover, the Potency entry in test [14] and in test [15] was “inactive” each time.
As for `CCCC[N+]1(C)CCCCC1`, the Potency result in test [1], in test [2], in [16], in test [17], in test [4] and in test [5] was “inactive” in each case. Further, the Potency result in test [6], in test [7], in [8], in [9], in test [10] and in test [13] was “inactive” throughout. In addition, the Potency entry in test [14] and in [15] was “inactive” each time.
With `CC[N+]1(C)CCCC1`, the Potency result in test [1] was “inactive and 61.3 µM (active)”; in test [4], 19.8 µM (active) and inactive. The Potency entry in test [2], in [5], in test [6], in test [7], in test [8] and in [9] was “inactive” in each case. Further, the Potency result in test [10], in test [13], in [14] and in [15] was “inactive” each time.
As to `CCCCCCCCCCCCCCCCn1cc[n+](C)c1`, the Potency result is “inactive and 61.7 µM (active) and 30.7 µM (active)” in [18]; “inactive and 21.7 µM (active)” in [5]; “inactive and 61.7 µM (active) and 30.7 µM (active)” in [7]. The Potency result in [16], in [17], in [4], in test [10] and in [14] was “inactive” each time.
For the molecule `CCCCCCCCCCCCOS(=O)(=O)O`, the Potency result in [1], in [4], in test [5], in test [6], in [8] and in test [9] was “inactive” each time. Further, the Potency entry in test [10], in test [13], in test [14] and in test [15] was “inactive” throughout. For the same molecule, the Potency result in [7] is “inactive and 27.3 µM (active)”.
In the case of `COc1ccc(N)cc1`, the Potency entry in test [1], in test [2], in test [16], in test [17], in [4] and in [5] was “inactive” each time. Further, the Potency result in test [6], in [7], in test [8], in test [9], in [10] and in [13] was “inactive” throughout. Moreover, the Potency result in test [14] and in test [15] was “inactive” throughout.
Regarding `O=c1nc(O)n(Cl)c(=O)n1Cl`, the Potency entry in [1], in [2], in test [4], in test [5], in [6] and in test [7] was “inactive” in each case. Also, the Potency result in test [8], in [9], in test [10], in test [11], in test [12] and in test [13] was “inactive” in each case. The Potency result in [14] and in test [15] was “inactive” throughout.
For the molecule `Oc1ccccc1-c1ccccc1`, the Potency entry in [1], in test [2], in test [19], in test [4], in test [5] and in test [6] was “inactive” in each case. The Potency result in test [7], in test [8], in [9], in test [10], in test [11] and in test [12] was “inactive” each time. For the same molecule, the Potency entry in [13], in [14] and in test [15] was “inactive” in each case.

These data come from PubChem BioAssay (Tox21).
